# From ChEMBL document CHEMBL3433997, “St. Jude Leishmania screening dataset” (2016)
# Biological target: Glucose transporter (Leishmania mexicana) (UniProt O61059)
# Assay: ST_JUDE_LEISH: Cytotoxicity at 2uM final concentration against transgenic Leishmania Mexicana promastigotes LmGT2 that are glucose transport deficient and complemented with the L. Mexicana glucose transporter 2. Activity is measured by DNA content using SYBR green in vitro
# Type: functional
row,Structure (SMILES),inhibition [%]
1,COc1ccc(NC(=O)[C@H](CC(C)C)Nc2ccnc(NCCc3ccc(F)cc3)n2)cc1,1.38
2,FC(F)(F)c1cccc(CNCC2CCN(CC3CCCCC3)CC2)c1,0.34
3,Cc1cccc(CN2CCCN(Cc3ccc(C(=O)Nc4ccc(C)c(F)c4)cc3)CC2)c1,2.11
4,N=C(NCCc1ccc(Cl)c(Cl)c1)c1ccc2ccccc2c1,-2.5
5,O=c1cc(NCCCNCc2ccc(Cl)c(Cl)c2)[nH]c2ccc(C(F)(F)F)cc12,2.08
6,Cc1cccc(CCNC(=O)c2cc(Br)cc(N3CCN(c4ccncc4)CC3)c2)c1,1.78
7,Cc1ccc(CN2CCCN(Cc3ccc(C(=O)Nc4ccc(Cl)cc4)cc3)CC2)s1,0.05
8,O=C(/C=C/c1ccc(Cl)c(Cl)c1)NCCCCCN1CCC(NC(=O)Nc2cc(Cl)ccc2Cl)CC1,9.67
9,Cc1ccc(NC(=N)Nc2ncccc2OCc2c(F)cccc2Cl)cc1,5.56
10,O=C(Cc1ccc(Cl)cc1)Nc1cc(Cl)ccc1Cn1cnc(N2CCNCC2)cc1=O,2.2
11,CN(CC(=O)Nc1ccc(F)cc1)C(=O)c1ccc(-c2ccc(F)cc2)o1,5.24
12,CCn1ncc2c(NC3CCOCC3)c(CNC(=O)c3ccnn3C)c(C)nc21,0.31
13,COc1ccc(N(C)Cc2cnc3nc(N)nc(N)c3n2)cc1,2.61
14,N#Cc1ccc2c(c1)CCN(CCC1CCC(NC(=O)/C=C/c3c[nH]c4c(Br)cccc34)CC1)CC2 (centres undefined),6.85
15,COCCOc1cccc(CN2CCC(c3cc4nc(C)cc(C(F)(F)F)n4n3)C2)c1 (centres undefined),0.83
16,COc1c(C2CCN(CCCCNC(=O)c3ccc(-c4ccc(NC(=O)C(F)(F)F)cc4)cc3)CC2)ccc2c1CCCC2,0.3
17,O=C1C(=Cc2c(O)ccc3ccccc23)SC(=NCc2ccccc2)N1Cc1ccccc1,3.38
18,CCCCCCCN(CCCCCCC)CCCC(=O)Nc1ccnc2ccc(OC)cc12,-1.2
19,Cc1c(C)c2c(c(C)c1O)CCC(C)(CCC(=O)O)O2 (centres undefined),1.82
20,Cc1[nH]c(C)c([N+](=O)[O-])c(=O)c1-c1ccc(Oc2ccc(OC(F)(F)F)cc2)cc1,1.41

row,Structure (SMILES),inhibition [%]
1,COc1ccc(C(=O)CCc2ccc(O)cc2)cc1,2.43
2,COc1cc(-n2c(CN3CCCC3)nc3cc(-c4ccc(Cl)cc4)sc3c2=O)ccc1OCCN1CCCC1,0.37
3,Cc1cc(NC2CCCC2)nc(Nc2ccccc2F)n1,2.95
4,CC1(C)CN2CCCC2c2cc(NC(=O)/C=C/c3ccccc3Cl)ccc21 (centres undefined),0.94
5,O=C(Nc1cccc(CN2CCCN(Cc3ccsc3)CC2)c1)c1cc2ccccc2s1,-0.93
6,CCCN1CCN(CCCCNc2c3ccccc3nc3ccccc23)CC1,27.7
7,CC1(C)NC(N)=NC(=N)N1OCCCO,-1.67
8,Cc1c(F)cc(C(=O)NC2CC2)cc1-c1ccc2c(cnn2S(=O)(=O)c2cccs2)c1,0.02
9,COc1ccc(C(=O)O)cc1OCc1ccccc1,0.75
10,COc1cc2c(cc1OC)C(C(=O)Nc1cc(OC)c(OC)c(OC)c1)C(c1ccc(SC)cc1)N(C)C2=O (centres undefined),2.73
11,Cc1ccc(F)cc1S(=O)(=O)Nc1ccc(CCN2CCC(N3CCCCC3)CC2)cc1,1.36
12,Nc1nc(N)c2c(ccc3c2ccn3Cc2ccc3c(c2)OCO3)n1,93.7
13,COc1ccc2nccc([C@@H](O)CN3CCC(NC(=O)CCC(=O)c4cc(C(C)(C)C)ccc4OC)CC3)c2c1,1.95
14,CCCCCCCN1CCC(CCNc2ccnc3ccc(OC)cc23)CC1,0.79
15,COc1ccc2nccc([C@@H](O)CN3CCC(NC(=O)c4ccc(Cl)c(OC)c4)CC3)c2c1,0.22
16,O=C(/C=C/c1ccc(Cl)c(Cl)c1)NCCCCCN1CCCN(C(=O)Nc2cccc(Cl)c2)CC1,3.37
17,O=C(Cc1n[nH]c(=O)c2ccccc12)Nc1cccc(C(=O)Nc2cccc(C(F)(F)F)c2)c1,2.16
18,Cc1ccc(CN2CCCN(Cc3cccc(NC(=O)c4ccc(-c5ccccc5)cc4)c3)CC2)cc1C,2.82
19,COc1ccc2nc(C)cc(N/N=C/c3ccc([N+](=O)[O-])o3)c2c1,0.72
